Measured values: PubChem BioAssay AID1159580 (chemical genetic matrix, 2015)
Several values for one entry are separate records, joined by “and”; a condition that tells them apart may be missing. Equal values may be shown once. Out of some 5,500 compounds screened, about 2,000 (36%) were called active. Inconclusive results (about 18%) are left out. Cut-off read from the data, not from the text of the source: active = normalized growth mostly below about 0.91 (no sharp cut-off); inconclusive = no clear call, values can overlap the other calls; inactive = mostly above about 0.92. This is one part of the list.

Assay: chemical genetic growth profiling, strain panel (AID 1159580);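 note: tested at 20 µM; growth read once vehicle control cultures reached saturation at 30 °C; 1 = growth at the plate median or of vehicle wells; lower values mean less growth of the strain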
Conditions: S. cerevisiae deletion strains, growth OD

Measured: normalized growth

CN[C@@H]1[C@H](OC2[C@H](O[C@H]3[C@H](O)[C@@H](O)[C@H](N=C(N)N)[C@@H](O)[C@@H]3N=C(N)N)O[C@@H](C)[C@]2(O)C=O)O[C@@H](CO)[C@H](O)[C@H]1O (stereo not given in full)
inactive: locus YAL013W, strain DEP1, stronger effect = lower value 1 | locus YAL021C, strain ccr4, stronger effect = lower value 1 | locus YAL026C, strain drs2, stronger effect = lower value 0.993 | locus YAL030W, strain snc1, stronger effect = lower value 1.01 | locus YBL061C, strain skt5, stronger effect = lower value 1.01 | locus YBR009C, strain hhf1, stronger effect = lower value 0.988 | locus YBR021W, strain FUR4, stronger effect = lower value 1.02 | locus YBR023C, strain chs3, stronger effect = lower value 1 | locus YBR171W, strain sec66, stronger effect = lower value 1.01 | locus YBR229C, strain ROT2, stronger effect = lower value 1.02 | locus YBR231C, strain swc5, stronger effect = lower value 1.03 | locus YBR279W, strain paf1, stronger effect = lower value 0.999 | locus YCL011C, strain gbp2, stronger effect = lower value 0.992 | locus YCL016C, strain dcc1, stronger effect = lower value 0.98 | locus YCL029C, strain bik1, stronger effect = lower value 1.01 | locus YCL069W, strain vba3, stronger effect = lower value 1.01 | locus YCR088W, strain abp1, stronger effect = lower value 0.998 | locus YDL005C, strain med2, stronger effect = lower value 1.01 | locus YDL035C, strain GPR1, stronger effect = lower value 1.01 | locus YDL040C, strain nat1, stronger effect = lower value 0.999 | locus YDL074C, strain BRE1, stronger effect = lower value 1.01 | locus YDL101C, strain DUN1, stronger effect = lower value 1.01 | locus YDL134C, strain PPH21, stronger effect = lower value 1.01 | locus YDL185W, strain tfp1, stronger effect = lower value 0.996 | locus YDL192W, strain arf1, stronger effect = lower value 1.01 | locus YDR001C, strain nth1, stronger effect = lower value 0.987 | locus YDR069C, strain doa4, stronger effect = lower value 1.04 | locus YDR101C, strain arx1, stronger effect = lower value 1.01 | locus YDR137W, strain rgp1, stronger effect = lower value 1.03 | locus YDR159W, strain sac3, stronger effect = lower value 0.978 | locus YDR162C, strain NBP2, stronger effect = lower value 1 | locus YDR195W, strain ref2 1.04 | locus YDR297W, strain sur2, stronger effect = lower value 1.02 | locus YDR318W, strain mcm21, stronger effect = lower value 1.01 | locus YDR334W, strain swr1, stronger effect = lower value 1.01 | locus YDR335W, strain msn5, stronger effect = lower value 1.01 | locus YDR388W, stronger effect = lower value 1.02 | locus YDR392W, strain spt3, stronger effect = lower value 0.959 | locus YDR502C, strain sam2, stronger effect = lower value 1.02 | locus YEL003W, strain gim4, stronger effect = lower value 1.01 | locus YEL037C, strain rad23, stronger effect = lower value 1 | locus YEL061C, strain CIN8 (second series), stronger effect = lower value 1.01 | locus YEL061C, strain CIN8, stronger effect = lower value 1.01 | locus YER015W, strain faa2, stronger effect = lower value 1 | locus YER016W, strain bim1, stronger effect = lower value 0.987 | locus YER110C, stronger effect = lower value 1.03 | locus YER111C, strain swi4, stronger effect = lower value 1 | locus YER155C, strain BEM2 (second series), stronger effect = lower value 1.04 | locus YER155C, strain BEM2, stronger effect = lower value 0.995 | locus YER167W, strain BCK2, stronger effect = lower value 1.01 | locus YFR010W, strain ubp6, stronger effect = lower value 1.03 | locus YGL078C, strain dbp3, stronger effect = lower value 1 | locus YGL086W, strain mad1, stronger effect = lower value 1.01 | locus YGL167C, strain pmr1, stronger effect = lower value 1.02 | locus YGL173C, strain kem1, stronger effect = lower value 1.03 | locus YGL227W, strain vid30, stronger effect = lower value 0.998 | locus YGL240W, strain doc1, stronger effect = lower value 1.05 | locus YGL248W, strain PDE1, stronger effect = lower value 1.01 | locus YGL253W, strain hxk2, stronger effect = lower value 0.977 | locus YGR135W, strain pre9, stronger effect = lower value 1.01 | locus YGR229C, strain SMI1, stronger effect = lower value 1 | locus YGR252W, strain gcn5, stronger effect = lower value 1.01 | locus YHR013C, strain ard1, stronger effect = lower value 1.01 | locus YHR027C, strain rpn1, stronger effect = lower value 1 | locus YHR030C, strain SLT2, stronger effect = lower value 1.01 and 0.961 | locus YHR079C, strain IRE1 (second series), stronger effect = lower value 1.02 | locus YHR079C, strain IRE1, stronger effect = lower value 0.991 | locus YHR094C, strain hxt1, stronger effect = lower value 1.02 | locus YHR129C, strain ARP1, stronger effect = lower value 1.01 | locus YHR142W, strain chs7, stronger effect = lower value 1 | locus YHR200W, strain rpn10, stronger effect = lower value 1.02 | locus YIL066C, strain RNR3, stronger effect = lower value 1.02 | locus YIL073C, strain SPO22, stronger effect = lower value 1.05 | locus YIL125W, strain kgd1, stronger effect = lower value 1.01 | locus YIR030C, strain dcg1, stronger effect = lower value 1.01 | locus YJL092W, strain hpr5, stronger effect = lower value 1.01 | locus YJL095W, strain BCK1 (second series), stronger effect = lower value 1.01 | locus YJL095W, strain BCK1, stronger effect = lower value 1.01 and 0.996 | locus YJL115W, strain asf1, stronger effect = lower value 1.01 | locus YJL129C, strain trk1, stronger effect = lower value 1.02 | locus YJL134W, strain LCB3, stronger effect = lower value 1 | locus YJL154C, strain vps35, stronger effect = lower value 1 | locus YJL164C, strain tpk1, stronger effect = lower value 0.983 | locus YJL166W, strain qcr8, stronger effect = lower value 1.02 | locus YJL168C, strain set2, stronger effect = lower value 1.01 | locus YJL187C, strain SWE1 (second series), stronger effect = lower value 1.02 | locus YJL187C, strain SWE1, stronger effect = lower value 1.01 | locus YJR043C, strain POL32, stronger effect = lower value 1.01 | locus YJR066W, strain TOR1, stronger effect = lower value 0.978 | locus YJR075W, strain HOC1, stronger effect = lower value 1.01
